Assay results published in PubChem BioAssay (NCI).
Several values for one entry are separate records, joined by “and”; a condition that tells them apart may be missing. Equal entries are not always repeated. About 83,000 compounds went through this panel and 20% of them were active in at least one assay; those are over-represented in the sample as a whole.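 In brief: 96-well plates, 48 h treatment, single concentration, percent growth endpoint.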 Activity calls are given as the source filed them. How the source made its calls: active means growth percent below 10; inactive means the rest.

Experiments:
Test in all cases: NCI-60 one-dose screen, 48 h (100 = growth as untreated, 0 = no growth, -100 = all killed)
HCT-15 colon = system: HCT-15 colon
HT29 colon = system: HT29 colon
SNB-75 CNS = system: SNB-75 CNS
SNB-19 CNS = system: SNB-19 CNS
U251 CNS = system: U251 CNS
PC-3 prostate = system: PC-3 prostate
SK-MEL-5 melanoma = system: SK-MEL-5 melanoma
UACC-62 melanoma = system: UACC-62 melanoma
LOX IMVI melanoma = system: LOX IMVI melanoma
SK-MEL-28 melanoma = system: SK-MEL-28 melanoma
SK-MEL-2 melanoma = system: SK-MEL-2 melanoma
EKVX NSCLC = system: EKVX NSCLC
SN12C renal = system: SN12C renal
UO-31 renal = system: UO-31 renal
TK-10 renal = system: TK-10 renal
ACHN renal = system: ACHN renal
CAKI-1 renal = system: CAKI-1 renal
A498 renal = system: A498 renal
CCRF-CEM leukemia = system: CCRF-CEM leukemia
MOLT-4 leukemia = system: MOLT-4 leukemia

Measured: growth

CCCCCCCCCCCCCCCc1ccc(Cl)c(O)c1Cl (tested in a mixture with another compound)
inactive: HCT-15 colon; 0.25 µM 76.6% | HCT-15 colon; 10 µM 109% | HT29 colon; 0.25 µM 43.1% | HT29 colon; 10 µM 88% | SNB-75 CNS; 0.25 µM 36.6% | SNB-75 CNS; 10 µM 94.2% | SNB-19 CNS; 0.25 µM 10.8% | SNB-19 CNS; 10 µM 111% | U251 CNS; 0.25 µM 13% | U251 CNS; 10 µM 92.9% | PC-3 prostate; 0.25 µM 59.5% | PC-3 prostate; 10 µM 90.4% | SK-MEL-5 melanoma; 10 µM unless noted 87.7% | UACC-62 melanoma; 10 µM unless noted 22.8% [0.25 µM] | LOX IMVI melanoma; 0.25 µM 19.4% | LOX IMVI melanoma; 10 µM 99.2% | SK-MEL-28 melanoma; 0.25 µM 51.3% | SK-MEL-28 melanoma; 10 µM 109% | SK-MEL-2 melanoma; 0.25 µM 57.4% | SK-MEL-2 melanoma; 10 µM 88.2% | EKVX NSCLC; 0.25 µM 79.8% | EKVX NSCLC; 10 µM 106% | SN12C renal; 0.25 µM 12.5% | SN12C renal; 10 µM 89.7% | UO-31 renal; 0.25 µM 63.4% | UO-31 renal; 10 µM 93.6% | TK-10 renal; 0.25 µM 68.9% | TK-10 renal; 10 µM 115% | ACHN renal; 0.25 µM 34% | ACHN renal; 10 µM 108% | CAKI-1 renal; 0.25 µM 32% | CAKI-1 renal; 10 µM 94.8% | A498 renal; 0.25 µM 43.5% | A498 renal; 10 µM 125% | CCRF-CEM leukemia; 0.25 µM 18.3% | CCRF-CEM leukemia; 10 µM 93% | MOLT-4 leukemia; 10 µM 104%
active: MOLT-4 leukemia; 0.25 µM 4.89%

C/C(=N\NC(=O)c1ccncc1)c1ccccc1O
inactive: HCT-15 colon; 10 µM unless noted 22.8% and 23.3% | HT29 colon; 10 µM unless noted 29.7% and 29.1% | SNB-75 CNS; 10 µM unless noted 89.5% and 50.9% | SNB-19 CNS; 10 µM unless noted 47.8% and 46.6% | U251 CNS; 10 µM unless noted 33.8% and 33.4% | PC-3 prostate; 10 µM unless noted 44.4% and 35.8% | SK-MEL-5 melanoma; 10 µM unless noted 38.7% and 50% | UACC-62 melanoma; 10 µM unless noted 22% and 30.6% | LOX IMVI melanoma; 10 µM unless noted 22.5% and 10.9% | SK-MEL-28 melanoma; 10 µM unless noted 52.4% and 63.1% | SK-MEL-2 melanoma; 10 µM unless noted 75.3% and 18.8% | EKVX NSCLC; 10 µM unless noted 16.5% and 31.5% | SN12C renal; 10 µM unless noted 45.9% and 46.9% | UO-31 renal; 10 µM unless noted 31.3% and 20.6% | TK-10 renal; 10 µM unless noted 34.7% and 37.4% | ACHN renal; 10 µM unless noted 26.3% and 26.5% | CAKI-1 renal; 10 µM unless noted 10.4% | A498 renal; 10 µM unless noted 68.9% | CCRF-CEM leukemia; 10 µM unless noted 16% and 15.8%

O=C(O)c1sccc1O
active: SK-MEL-5 melanoma; 100 µM 7.35% | UACC-62 melanoma; 100 µM 0.233% | LOX IMVI melanoma; 100 µM 2.04% | SK-MEL-2 melanoma; 100 µM 8.51%
inactive: HCT-15 colon; 10 µM 81% | HCT-15 colon; 100 µM 31.5% | HT29 colon; 10 µM 105% | HT29 colon; 100 µM 30.2% | SNB-75 CNS; 10 µM 84.6% | SNB-75 CNS; 100 µM 28.5% | SNB-19 CNS; 10 µM 82.1% | SNB-19 CNS; 100 µM 34.8% | U251 CNS; 10 µM 76.6% | U251 CNS; 100 µM 15.9% | PC-3 prostate; 10 µM 49.3% | PC-3 prostate; 100 µM 23% | SK-MEL-5 melanoma; 10 µM 78.6% | UACC-62 melanoma; 10 µM 56.5% | LOX IMVI melanoma; 10 µM 80.3% | SK-MEL-28 melanoma; 10 µM 101% | SK-MEL-28 melanoma; 100 µM 28.3% | SK-MEL-2 melanoma; 10 µM 87.2% | EKVX NSCLC; 10 µM 81.3% | EKVX NSCLC; 100 µM 33.5% | SN12C renal; 10 µM 76.3% | SN12C renal; 100 µM 35.7% | UO-31 renal; 10 µM 48.1% | UO-31 renal; 100 µM 26.7% | TK-10 renal; 10 µM 133% | TK-10 renal; 100 µM 68.8% | ACHN renal; 10 µM unless noted 70.7% | A498 renal; 10 µM 89.1% | A498 renal; 100 µM 46.2% | CCRF-CEM leukemia; 10 µM 47.7% | CCRF-CEM leukemia; 100 µM 15.1%
